Among the data in PubChem BioAssay (NCI) are growth inhibition values, retold here.

Several values for one entry are separate records, joined by “and”; a condition that tells them apart may be missing. Equal entries are not always repeated. The panel holds about 79,000 compounds, 15% with a hit somewhere; the sample as a whole holds those more often. Unmarked numbers belong to inactive results. Activity calls are given as the source filed them. No stated cut-off is given here; in the data, active means growth inhibition above about 70%; inactive means the rest.

The nature of the first experiment: NCI Yeast Anticancer Drug Screen. Data for the cln2 rad14 strain (AID 165).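 Further: 0% = growth equal to vehicle treated cultures.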 The conditions noted are these: S. cerevisiae cln2 rad14 strain, hits give high values; at 50.0 µM unless noted. An outline of the steps:
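Each compound was tested on cln2 rad14 yeast. Inhibition of growth was calculated against vehicle-exposed controls.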
Turning to `CCOC(=O)Nc1ccccc1OCC`, the growth inhibition was -90%.

As to `ClC(Cl)(Cl)c1ncnc2nc[nH]c12`, the growth inhibition was 9.95%.

Consider `CNC(=S)NCOCCOC(C)=O`, for which the growth inhibition was -26.9%.

On to `NC(Cc1cc(Br)c(Oc2ccc(O)cc2)c(Br)c1)C(=O)O` (stereo not drawn), for which the growth inhibition was -0.55%.

As for `O=[N+]([O-])c1ccc(S(=O)(=O)O)cc1`, the growth inhibition was -22.7%.

`CCCSc1nc(C(=O)O)cc(=O)[nH]1`: the growth inhibition is -44.2%.

As to `CC(=O)N(C)c1ccccc1`, the growth inhibition was -40.5%.

Regarding `O=C(O)c1cc([N+](=O)[O-])c(O)c2ccccc12`, the growth inhibition was -22.1%.

`COC(=O)C1=C2C3(O)CC4CC5C3CCC(C)N5C24C2CCCC(OC)C2C1OC(=O)c1ccccc1` (stereo not drawn): the growth inhibition was 8.9%.

Consider `CCCC(=O)OCC1OC(n2cc(F)c(=O)[nH]c2=O)CC1OC(=O)CCC` (stereo not drawn), for which the growth inhibition is -4.3%.

With `O=[N+]([O-])c1cccc(Br)c1`, the growth inhibition is -52.6%.

Take `COC(=O)/C=C(/Sc1nc(Cl)c(Cl)nc1N)C(=O)OC` (tested in a mixture with another compound): the growth inhibition is -4.3%.

Regarding `CC(C)(C)NC(=O)C(Br)c1ccccc1` (stereo not drawn), the growth inhibition is -2.25%.

As for `C=C1CC2C=CC1C2` (stereo not drawn), the growth inhibition was 0.25%.

Regarding `O=S(=O)(O)c1cc(N=[N+]([O-])c2ccc(N=Nc3ccccc3)cc2S(=O)(=O)O)ccc1/C=C/c1ccc(N=[N+]([O-])c2ccc(N=Nc3ccccc3)cc2S(=O)(=O)O)cc1S(=O)(=O)O`, the growth inhibition is 7.15%.

Regarding `CC(C)(C)c1ccc(C(C)(C)C)c(N2C(=O)c3ccc4c5ccc6c7c(ccc(c8ccc(c3c48)C2=O)c75)C(=O)N(c2cc(C(C)(C)C)ccc2C(C)(C)C)C6=O)c1`, the growth inhibition was -6.2%.

For `CO[C@@H]1C2=CC=CC=C[C@H]2n2c(=O)n(-c3ccccc3)c(=O)n21`, the growth inhibition is -14.4%.

For `Nc1nc(N)c2[nH]cnc2n1`, the growth inhibition was 10.7% and -30.4%.

As to `CCOC(=O)c1ccc2c(c1)C(=O)c1cc([N+](=O)[O-])ccc1-2`, the growth inhibition was 10.6%.

Regarding `N#CCCOc1ccc(N)cc1`, the growth inhibition is 3.75%.

Take `O=C1NCC2(CCNCC2)N1`: the growth inhibition is 15.6%.

As to `CCCCc1cc(C(=O)OC/C(C)=N/NC(N)=O)c2ccccc2n1`, the growth inhibition is -27.6%.

As for `Nc1cc(C(=O)O)[nH]c(=O)n1`, the growth inhibition is -70.2%.

Consider `O=c1c2ccccc2c(=O)n2n1-c1cccc(c1)CSSCc1cccc-2c1`, for which the growth inhibition is -3.45%.

`O=C(O)COc1ccc(F)cc1F`: the growth inhibition was -31.4%.

For the molecule `Cc1ccc(S(=O)(=O)c2ccccc2)cc1`, the growth inhibition is 2.4% and 1.35%.

Take `CCCCCCCCCCCC(O)C(C)(C)C` (stereo not drawn): the growth inhibition is -39.2%.

Consider `CC1(O)CC(=O)c2c(cc3ccc(-c4c5c(c(O)c6c(O)cccc46)C(=O)CC(C)(O)C5)c(O)c3c2O)C1` (stereo not drawn), for which the growth inhibition was 23.8%.

Regarding `N#C/C(=C\c1ccc(Cl)cc1Cl)C(=O)N/N=C/c1ccc(Cl)cc1Cl`, the growth inhibition was 58.2%.

Consider `O=C1C2CCC2C(=O)N1c1ccc2ccccc2c1` (stereo not drawn), for which the growth inhibition was -17.9%.

As for `Cc1cc(O)c(C)cc1O`, the growth inhibition was 6.5%.

With `C[N+](C)(CCCCCCCCCC[N+](C)(C)CC(=O)c1ccccc1)CC(=O)c1ccccc1`, the growth inhibition was -11.8%.

As to `CCCCN1C(=O)NC(Cc2ccccc2)C1=O` (stereo not drawn), the growth inhibition was 4.95%.

With `CCCCCCCCCCCC[N+](C)(C)C(C)Cc1ccccc1` (stereo not drawn), the growth inhibition was 99.4% (active).

For `O=S(=O)(O)c1cc(O)c(S(=O)(=O)O)cc1O`, the growth inhibition was -3.6%.

Regarding `CC(C)CC1N=C(NN=C(CCl)CCl)OP1(=O)NCCCCCCNP1(=O)OC(NN=C(CCl)CCl)=NC1CC(C)C` (stereo not drawn), the growth inhibition was 4.75%.

For `O=C1CC2c3ccccc3CCN2C2=C1CCC2` (stereo not drawn), the growth inhibition was -16.2%.

Turning to `O=Nc1c(S(=O)(=O)O)cc2cc(S(=O)(=O)O)ccc2c1O`, the growth inhibition was 22.4%.

In the case of `Cc1ccc(S(=O)(=O)NC(CCC(=O)N2CCOCC2)C(=O)O)cc1` (stereo not drawn), the growth inhibition is -57.9%.

A short description of a further experiment: NCI Yeast Anticancer Drug Screen. Data for the bub3 strain (AID 167). Particulars: S. cerevisiae bub3 mutant strain, hits give high values; at 50.0 µM unless noted. The method in brief:
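Mutant yeast screening strain plus compound; vehicle-treated cultures serve as the 0% inhibition reference.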
On to `CCOC(=O)Nc1ccccc1OCC`, for which the growth inhibition is 6.2%.

On to `ClC(Cl)(Cl)c1ncnc2nc[nH]c12`, for which the growth inhibition was -16.9%.

Turning to `CNC(=S)NCOCCOC(C)=O`, the growth inhibition was 0.75%.

Regarding `NC(Cc1cc(Br)c(Oc2ccc(O)cc2)c(Br)c1)C(=O)O` (stereo not drawn), the growth inhibition is 2.55%.

Take `O=[N+]([O-])c1ccc(S(=O)(=O)O)cc1`: the growth inhibition was 9.65%.

With `CCCSc1nc(C(=O)O)cc(=O)[nH]1`, the growth inhibition is -5.1%.

As to `CC(=O)N(C)c1ccccc1`, the growth inhibition was -8.45%.

As to `O=C(O)c1cc([N+](=O)[O-])c(O)c2ccccc12`, the growth inhibition is -16.1%.

Regarding `COC(=O)C1=C2C3(O)CC4CC5C3CCC(C)N5C24C2CCCC(OC)C2C1OC(=O)c1ccccc1` (stereo not drawn), the growth inhibition was 0.7%.

Take `CCCC(=O)OCC1OC(n2cc(F)c(=O)[nH]c2=O)CC1OC(=O)CCC` (stereo not drawn): the growth inhibition was -13.9%.

Take `O=[N+]([O-])c1cccc(Br)c1`: the growth inhibition is 3.45%.

Consider `COC(=O)/C=C(/Sc1nc(Cl)c(Cl)nc1N)C(=O)OC` (tested in a mixture with another compound), for which the growth inhibition was -29.5%.

Regarding `CC(C)(C)NC(=O)C(Br)c1ccccc1` (stereo not drawn), the growth inhibition is 54.1%.

For the molecule `C=C1CC2C=CC1C2` (stereo not drawn), the growth inhibition was -15.8%.

`O=S(=O)(O)c1cc(N=[N+]([O-])c2ccc(N=Nc3ccccc3)cc2S(=O)(=O)O)ccc1/C=C/c1ccc(N=[N+]([O-])c2ccc(N=Nc3ccccc3)cc2S(=O)(=O)O)cc1S(=O)(=O)O`: the growth inhibition is 0.8%.

As to `CC(C)(C)c1ccc(C(C)(C)C)c(N2C(=O)c3ccc4c5ccc6c7c(ccc(c8ccc(c3c48)C2=O)c75)C(=O)N(c2cc(C(C)(C)C)ccc2C(C)(C)C)C6=O)c1`, the growth inhibition is -11.9%.

In the case of `CO[C@@H]1C2=CC=CC=C[C@H]2n2c(=O)n(-c3ccccc3)c(=O)n21`, the growth inhibition is -1.15%.

With `Nc1nc(N)c2[nH]cnc2n1`, the growth inhibition is 0.6% and -16.6%.

As to `CCOC(=O)c1ccc2c(c1)C(=O)c1cc([N+](=O)[O-])ccc1-2`, the growth inhibition is 26.7%.

As for `N#CCCOc1ccc(N)cc1`, the growth inhibition was 8.65%.

For the molecule `O=C1NCC2(CCNCC2)N1`, the growth inhibition is 11.1%.

Consider `CCCCc1cc(C(=O)OC/C(C)=N/NC(N)=O)c2ccccc2n1`, for which the growth inhibition is 35.8%.

`Nc1cc(C(=O)O)[nH]c(=O)n1`: the growth inhibition is -18.9%.

For `O=c1c2ccccc2c(=O)n2n1-c1cccc(c1)CSSCc1cccc-2c1`, the growth inhibition was 0.2%.

Turning to `O=C(O)COc1ccc(F)cc1F`, the growth inhibition was 0.95%.

Turning to `Cc1ccc(S(=O)(=O)c2ccccc2)cc1`, the growth inhibition was -5.35% and 3.1%.

Take `CCCCCCCCCCCC(O)C(C)(C)C` (stereo not drawn): the growth inhibition is 11.9%.

Consider `CC1(O)CC(=O)c2c(cc3ccc(-c4c5c(c(O)c6c(O)cccc46)C(=O)CC(C)(O)C5)c(O)c3c2O)C1` (stereo not drawn), for which the growth inhibition was 19.7%.

Take `N#C/C(=C\c1ccc(Cl)cc1Cl)C(=O)N/N=C/c1ccc(Cl)cc1Cl`: the growth inhibition was 98% (active).

As to `O=C1C2CCC2C(=O)N1c1ccc2ccccc2c1` (stereo not drawn), the growth inhibition is 12.6%.

Regarding `Cc1cc(O)c(C)cc1O`, the growth inhibition was -7.95%.

Consider `C[N+](C)(CCCCCCCCCC[N+](C)(C)CC(=O)c1ccccc1)CC(=O)c1ccccc1`, for which the growth inhibition was 0.4%.

For the molecule `CCCCN1C(=O)NC(Cc2ccccc2)C1=O` (stereo not drawn), the growth inhibition was -1.9%.

As for `CCCCCCCCCCCC[N+](C)(C)C(C)Cc1ccccc1` (stereo not drawn), the growth inhibition is 99.2% (active).

Take `O=S(=O)(O)c1cc(O)c(S(=O)(=O)O)cc1O`: the growth inhibition was 1.4%.

As for `CC(C)CC1N=C(NN=C(CCl)CCl)OP1(=O)NCCCCCCNP1(=O)OC(NN=C(CCl)CCl)=NC1CC(C)C` (stereo not drawn), the growth inhibition was 24.8%.

In the case of `O=C1CC2c3ccccc3CCN2C2=C1CCC2` (stereo not drawn), the growth inhibition was 0.5%.

`O=Nc1c(S(=O)(=O)O)cc2cc(S(=O)(=O)O)ccc2c1O`: the growth inhibition is 23.1%.

Turning to `Cc1ccc(S(=O)(=O)NC(CCC(=O)N2CCOCC2)C(=O)O)cc1` (stereo not drawn), the growth inhibition was 24.8%.
